PLAP activator = activators of human placental alkaline phosphatase; P05187; purified PLAP enzyme, luminescent substrate read-out; stronger effect = higher value; activation fold at 20 µM; 96,000 compounds, 1.2% hits; in the data active = activation fold above about 2
S1P2 ag = agonists of human S1P2 receptor; O95136; S1P2-expressing cell line, agonist reporter read-out; activation, % at 4.5 µM; 97,000 compounds, 0.46% hits; AID 729; in the data active = activation above about 16%
Target sequence (O95136 whole entry, looked up): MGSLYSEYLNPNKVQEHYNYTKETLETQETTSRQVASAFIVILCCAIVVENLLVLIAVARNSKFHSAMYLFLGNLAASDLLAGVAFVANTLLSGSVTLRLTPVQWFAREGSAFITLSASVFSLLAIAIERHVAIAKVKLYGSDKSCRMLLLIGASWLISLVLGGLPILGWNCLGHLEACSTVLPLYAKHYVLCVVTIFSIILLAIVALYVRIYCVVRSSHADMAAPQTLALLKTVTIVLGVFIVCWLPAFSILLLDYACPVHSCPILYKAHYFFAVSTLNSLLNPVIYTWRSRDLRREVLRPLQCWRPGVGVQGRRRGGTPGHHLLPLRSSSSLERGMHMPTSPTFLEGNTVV
S1P2 antag = blocks the human S1P2 receptor. O95136. cell-based S1P2 antagonist assay, inhibition at 5 uM. inhibition, % at 5 µM. 97,000 compounds, 0.21% hits. AID 736; in the data active = inhibition above about 45%;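 also: CRE beta-lactamase reporter cells expressing human S1P2 stimulated with S1P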
GALR2 blocker = antagonists of human galanin receptor 2 (GALR2). O43603. GALR2-expressing cells, antagonist mode. inhibition, % at 4 µM. 140,000 compounds, 0.39% hits. AID 828; in the data active = inhibition above about 27%;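 also: cells stimulated with galanin 1-16 at roughly its EC80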
GALR2 agonist = GALR2 (human) receptor agonism. O43603. GALR2-expressing cells, agonist activation read-out. activation, % (no concentration beside the values). 140,000 compounds, 0.48% hits; in the data active = activation above about 5%, passing the limit was not always enough
Each line names hits and unclear results; the compound was inactive in the other large screens. Rows were chosen to be rich in hits. Some 2% of all compounds tested hit in one or more screens of this group.

CC(C)(C)c1cc(Cc2ccccc2)[nH]n1	none
CCOC(=O)/C(=N/Nc1ccc(Cl)cc1)S(=O)(=O)c1ccccc1	none
COc1ccc(C2C(C(=O)OCC(=O)Nc3ccc(C)cc3)CCC(=O)N2c2ccc(OC)cc2)cc1 (configuration not stated)	PLAP activator 2.4
CC(C)CCNc1nc(-c2ccco2)c2c(c1C#N)CCCC2	S1P2 ag 37
COC(=O)c1c(C)[nH]c(C(=O)/C=C/c2ccccc2)c1C	GALR2 agonist 6.2 (no result: PLAP activator, S1P2 ag, S1P2 antag)
CC(C)(C)NC(=O)Cn1c(-c2nonc2N)nc2ccccc21	none
Clc1cccc(CSc2nc3ccncc3[nH]2)c1	PLAP activator 2.4
Cc1ccnc(N2CCC(C(=O)Nc3ccc(Oc4ccccc4)cc3)CC2)n1	none
Cc1cccc(N2C(=O)CN=C2Nc2nc(C)cc(C)n2)c1	PLAP activator 2.6
Cc1c(Cc2c(Cl)cccc2Cl)c(=O)ccn1C(C)c1ccccc1 (configuration not stated)	none
COc1cc(/C=C/C(=O)OCC(=O)c2c[nH]c3ccccc23)ccc1OC(F)F	none (no result: PLAP activator, S1P2 ag, S1P2 antag)
c1ccc(-c2ccccn2)nc1	none (no result: PLAP activator, S1P2 ag, S1P2 antag)
CCCc1nn(-c2cc(Cl)ccc2OC)c2c1C(=O)CCC2	S1P2 ag 59
CC(C)CC(=O)c1c[nH]c(C(=O)NCCCn2ccnc2)c1	none
c1ccc(COc2ccc(Nc3ncnc4nc[nH]c34)cc2)cc1	PLAP activator 2.3
COc1cc(NC(=O)c2ccco2)c(OC)cc1NC(=O)CCC(=O)Nc1cc(C)ccc1C	none
O=S(=O)(Cc1ccc(Cl)cc1)NCC1CCCO1 (configuration not stated)	S1P2 ag 63
Cc1[nH][nH]c(=O)c1C(c1ccc(-c2ccc(Cl)c(Cl)c2)o1)c1c(C)[nH][nH]c1=O	PLAP activator 2.9
O=C1CC(c2ccco2)CC(O)=C1C=Nc1cc(Cl)ccc1O (configuration not stated)	PLAP activator 2.5
S=C(NCc1ccccn1)Nc1ccc(Cl)c(Cl)c1	S1P2 antag 47
O=C(/C=C/c1ccc(Cl)cc1Cl)N1CCN(c2ccccc2[N+](=O)[O-])CC1	none (no result: PLAP activator, S1P2 ag, S1P2 antag)
O=C(COC(=O)c1cccc(C(=O)OCC(=O)NCc2ccc(F)cc2)n1)NCc1ccc(F)cc1	none (no result: PLAP activator, S1P2 ag, S1P2 antag)
Cc1cc(C)n(-c2ccc(C(=O)OCC(=O)c3ccc(Br)s3)cc2)n1	none
COC(=O)CN1CCN(C(c2ccccc2)c2ccccc2)CC1	none
Nc1nc2c3ccccc3nc(C3CC3)n2n1	S1P2 ag 24
COc1ccc(C)cc1NC(=O)CN1CCN(C/C=C/c2ccccc2)CC1	PLAP activator 2.3
Nc1nc(SCc2nc3scc(-c4cccs4)c3c(=O)[nH]2)n[nH]1	PLAP activator 2.5
CCCN1CCC(NC(=O)Nc2ccccc2C(=O)OC)CC1	none
CCCOC(=O)c1[nH]c2c(c1C)C(=O)CC(c1ccc(OC)c(OC)c1)C2 (configuration not stated)	GALR2 agonist 5.2 (no result: PLAP activator, S1P2 ag, S1P2 antag)
Cc1ccc(S(=O)(=O)N2CC3(C)CN(S(=O)(=O)c4ccc(C)cc4)CC(C)(C2)C3=O)cc1	none
Cc1cc(C)n(-c2nc(Nc3ccccc3C)nc(-n3nc(C)cc3C)n2)n1	none
c1ccc(-c2n[nH]c(-c3ccccn3)n2)cc1	PLAP activator 2.2
COc1ccc(/C=c2\sc3nc(-c4ccccc4)c(-c4ccccc4)n3c2=O)cc1OC	S1P2 ag 22
COc1ccc(Nc2ccnc(Nc3ccc(OC)cc3)n2)cc1	none (no result: PLAP activator, S1P2 ag, S1P2 antag)
Cc1ccc(S(=O)(=O)N(CC(=O)N=Nc2c(O)[nH]c3ccccc23)c2cccc(C)c2)cc1	none (no result: PLAP activator, S1P2 ag, S1P2 antag)
Cc1nn(CC(=O)NCc2cc3ccccc3[nH]2)c(C)c1[N+](=O)[O-]	none (no result: PLAP activator, S1P2 ag, S1P2 antag)
Cc1cccn2cc(CNS(=O)(=O)c3cccc(F)c3)nc12	PLAP activator 2.3
Cc1nn(CCC(=O)NNC(=S)NCC(C)C)c(C)c1Br	PLAP activator 2.5
COc1ccc(/C=C/C(=O)c2cc(F)ccc2OC(=O)c2ccccc2)cc1OC	GALR2 agonist 5.5 (no result: PLAP activator)
COc1ccc2c(c1)c1nnc(SCC(=O)N3C(C)CCCC3C)nc1n2C (configuration not stated)	S1P2 ag 19
Cc1nn(CCC(=O)NNC(=S)Nc2ccccc2)c(C)c1Br	none (no result: PLAP activator, S1P2 ag, S1P2 antag)
O=C(Nc1ncccn1)c1ccc(C(F)(F)F)cc1	none (no result: PLAP activator, S1P2 ag, S1P2 antag)
Cc1sc2ncnc(NCC(c3ccco3)N3CCCC3)c2c1C (configuration not stated)	none
O=C(NNC(=O)C1CCCO1)c1ccc(Cl)cc1 (configuration not stated)	PLAP activator 2.2

Bioassay records as filed in PubChem.
